Measurements: PubChem BioAssay (EPA / NIEHS)
The source made the active and inactive calls. Rule for the calls: active = hit-call score of the fitted dose curve at least 0.9, where 1 is the maximum; inactive = score below 0.9.

Assay: ATG_GATA_CIS: Attagene CIS-FACTORIAL HepG2 Assay for human GATA Binding Protein (AID 2282944)
Details: HepG2 GATA cis-element reporter, Attagene multiplex mRNA; actives raise or lower the signal
How it was run: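 Cells: HepG2, transiently transfected with cis-regulated reporter transcription units. Exposure: 24 h. Detection: RT-PCR plus capillary electrophoresis of FAM-labeled fragments. Analysis: bidirectional, DMSO as baseline.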

outcome, inactive:
O=C(O)CC(O)C(=O)O (stereo unspecified), CC(C)=CCCC(C)=CC=O, C=CC(=C)CCC=C(C)C, CC[C@H]1OC(=O)[C@H](C)[C@@H](O[C@H]2C[C@@](C)(OC)[C@@H](O)[C@H](C)O2)[C@H](C)[C@@H](O[C@@H]2O[C@H](C)C[C@H](N(C)C)[C@H]2O)[C@](C)(O)C[C@@H](C)C(=O)[C@H](C)[C@@H](O)[C@]1(C)O, O=C1CCC(N2C(=O)c3ccccc3C2=O)C(=O)N1 (stereo unspecified), C[C@](N)(Cc1ccc(O)c(O)c1)C(=O)O, Nc1cccc(N)c1, Cn1c(=O)c2c(ncn2C)n(C)c1=O, Nc1nc2ncc(CNc3ccc(C(=O)N[C@@H](CCC(=O)O)C(=O)O)cc3)nc2c(=O)[nH]1, CC(=O)OCCC(C)C, O=P(OC(CCl)CCl)(OC(CCl)CCl)OC(CCl)CCl, CCCC(=O)OCC, COc1cccc(-c2ccc(/C=C\CN3CCCCCC3)cc2Cl)c1, O=C(OC[C@H]1O[C@@H](OC(=O)c2cc(O)c(O)c(OC(=O)c3cc(O)c(O)c(O)c3)c2)[C@H](OC(=O)c2cc(O)c(O)c(OC(=O)c3cc(O)c(O)c(O)c3)c2)[C@@H](OC(=O)c2cc(O)c(O)c(OC(=O)c3cc(O)c(O)c(O)c3)c2)[C@@H]1OC(=O)c1cc(O)c(O)c(OC(=O)c2cc(O)c(O)c(O)c2)c1)c1cc(O)c(O)c(OC(=O)c2cc(O)c(O)c(O)c2)c1, CCOCCOCCOCCO, O=C(O)c1cccc(N(Cc2cccnc2)c2ccc(OC(F)F)c(OC(F)F)c2)c1
